The supplement of paper PMC11732987, “Enantioselective OTUD7B fragment discovery through chemoproteomics screening and high-throughput optimisation” (Communications Chemistry, 2025)

How the values were obtained:
Assay in all cases: log2 ratio of Biotin-Ahx-Ub-VS probe labelling (fragment/DMSO); higher = less target engagement (more negative = stronger competition), active = hit call of the paper (q ≤ 0.05, log2 ratio ≤ -1)
Conditions in all cases: compound concentration: 200 uM; treatment time: 3 h
[1] = target: T1, USP42 (UniProt Q9H9J4)
T1 sequence (whole entry): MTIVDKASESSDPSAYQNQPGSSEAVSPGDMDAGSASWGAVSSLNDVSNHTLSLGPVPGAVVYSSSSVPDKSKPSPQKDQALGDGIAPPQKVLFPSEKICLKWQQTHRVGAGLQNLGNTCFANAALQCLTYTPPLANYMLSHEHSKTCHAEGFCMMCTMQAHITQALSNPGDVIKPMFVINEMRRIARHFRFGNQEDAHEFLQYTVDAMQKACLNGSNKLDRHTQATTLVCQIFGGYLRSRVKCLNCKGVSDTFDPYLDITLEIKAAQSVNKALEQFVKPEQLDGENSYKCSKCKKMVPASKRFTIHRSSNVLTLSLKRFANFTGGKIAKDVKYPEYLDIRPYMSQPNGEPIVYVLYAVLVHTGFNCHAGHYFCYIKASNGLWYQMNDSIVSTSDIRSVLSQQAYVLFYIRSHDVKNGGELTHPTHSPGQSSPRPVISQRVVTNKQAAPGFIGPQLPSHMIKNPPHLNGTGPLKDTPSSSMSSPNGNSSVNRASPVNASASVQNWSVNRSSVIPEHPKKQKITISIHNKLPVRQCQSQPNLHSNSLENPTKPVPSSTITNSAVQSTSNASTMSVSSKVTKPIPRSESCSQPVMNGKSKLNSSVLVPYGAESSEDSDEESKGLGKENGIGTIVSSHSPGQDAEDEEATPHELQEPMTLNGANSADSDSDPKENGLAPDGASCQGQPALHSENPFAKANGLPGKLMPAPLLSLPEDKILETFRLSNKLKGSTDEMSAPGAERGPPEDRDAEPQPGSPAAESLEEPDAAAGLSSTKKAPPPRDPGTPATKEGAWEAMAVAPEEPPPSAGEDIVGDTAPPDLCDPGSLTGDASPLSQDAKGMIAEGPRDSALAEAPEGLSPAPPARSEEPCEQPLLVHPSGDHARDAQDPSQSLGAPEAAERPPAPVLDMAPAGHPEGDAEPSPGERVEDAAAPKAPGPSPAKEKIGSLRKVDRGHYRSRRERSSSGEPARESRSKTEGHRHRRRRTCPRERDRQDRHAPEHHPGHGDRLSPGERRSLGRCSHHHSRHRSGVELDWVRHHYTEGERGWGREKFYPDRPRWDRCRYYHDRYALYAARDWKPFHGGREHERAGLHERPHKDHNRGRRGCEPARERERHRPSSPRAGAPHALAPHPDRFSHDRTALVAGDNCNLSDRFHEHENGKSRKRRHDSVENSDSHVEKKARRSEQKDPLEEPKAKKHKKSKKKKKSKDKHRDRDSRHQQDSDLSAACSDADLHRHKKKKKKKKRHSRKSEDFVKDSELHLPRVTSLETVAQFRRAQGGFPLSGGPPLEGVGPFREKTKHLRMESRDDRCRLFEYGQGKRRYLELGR
In short: (§1)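 Fragment (200 µM) or vehicle was incubated for 3 h with triplicate HEK293T lysate samples of 495 µg, which were then treated with Biotin-Ahx-Ub-VS at 0.5 µM final for 1 h. Labelled DUBs were enriched on NeutrAvidin, digested with LysC and trypsin, and analysed by diaPASEF LC-MS/MS. Values are average log2 fragment/vehicle ratios from an unpaired t-test on global-median-normalised Spectronaut label-free quantities, using proteins with ≥2 unique peptides.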

[2] = target: USP46 (UniProt P62068)
In short: as §1

[3] = target: T2, USP47 (UniProt Q96K76)
T2 sequence (whole entry): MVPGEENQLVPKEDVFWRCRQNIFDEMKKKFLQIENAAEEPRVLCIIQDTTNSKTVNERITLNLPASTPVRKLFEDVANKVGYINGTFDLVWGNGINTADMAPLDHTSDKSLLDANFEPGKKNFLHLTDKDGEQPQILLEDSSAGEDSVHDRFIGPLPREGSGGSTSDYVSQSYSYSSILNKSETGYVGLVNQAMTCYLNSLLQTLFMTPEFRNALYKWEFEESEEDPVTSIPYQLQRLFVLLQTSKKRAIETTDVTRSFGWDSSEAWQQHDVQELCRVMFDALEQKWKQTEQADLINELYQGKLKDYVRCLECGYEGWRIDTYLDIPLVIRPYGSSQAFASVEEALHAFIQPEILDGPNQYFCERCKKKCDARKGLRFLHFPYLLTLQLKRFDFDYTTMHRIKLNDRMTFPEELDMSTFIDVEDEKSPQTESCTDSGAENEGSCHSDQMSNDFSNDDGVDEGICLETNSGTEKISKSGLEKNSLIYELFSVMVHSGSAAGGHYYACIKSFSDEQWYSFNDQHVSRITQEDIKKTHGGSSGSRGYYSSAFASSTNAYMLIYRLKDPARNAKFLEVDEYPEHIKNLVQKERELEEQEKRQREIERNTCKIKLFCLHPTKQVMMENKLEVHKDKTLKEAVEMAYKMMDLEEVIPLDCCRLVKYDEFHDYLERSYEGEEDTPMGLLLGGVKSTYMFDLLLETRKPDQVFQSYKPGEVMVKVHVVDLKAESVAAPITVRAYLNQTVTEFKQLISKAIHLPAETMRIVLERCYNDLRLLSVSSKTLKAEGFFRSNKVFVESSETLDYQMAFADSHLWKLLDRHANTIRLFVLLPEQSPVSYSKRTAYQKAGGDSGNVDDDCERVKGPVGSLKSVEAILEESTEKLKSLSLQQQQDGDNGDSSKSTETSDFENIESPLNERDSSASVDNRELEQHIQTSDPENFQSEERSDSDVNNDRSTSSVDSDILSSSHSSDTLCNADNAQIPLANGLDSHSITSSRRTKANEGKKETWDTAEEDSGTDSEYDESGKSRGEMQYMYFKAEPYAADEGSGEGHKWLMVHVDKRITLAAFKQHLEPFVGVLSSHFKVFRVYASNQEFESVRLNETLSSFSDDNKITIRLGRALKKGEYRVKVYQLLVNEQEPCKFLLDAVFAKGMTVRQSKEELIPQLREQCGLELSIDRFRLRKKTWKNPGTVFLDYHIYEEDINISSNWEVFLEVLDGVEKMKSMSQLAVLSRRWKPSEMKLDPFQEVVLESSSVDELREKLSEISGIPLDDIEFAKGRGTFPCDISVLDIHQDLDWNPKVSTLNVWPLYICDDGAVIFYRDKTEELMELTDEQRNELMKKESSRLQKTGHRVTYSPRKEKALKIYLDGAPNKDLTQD
In short: as §1

[4] = target: T3, USP48 (UniProt Q86UV5)
T3 sequence (whole entry): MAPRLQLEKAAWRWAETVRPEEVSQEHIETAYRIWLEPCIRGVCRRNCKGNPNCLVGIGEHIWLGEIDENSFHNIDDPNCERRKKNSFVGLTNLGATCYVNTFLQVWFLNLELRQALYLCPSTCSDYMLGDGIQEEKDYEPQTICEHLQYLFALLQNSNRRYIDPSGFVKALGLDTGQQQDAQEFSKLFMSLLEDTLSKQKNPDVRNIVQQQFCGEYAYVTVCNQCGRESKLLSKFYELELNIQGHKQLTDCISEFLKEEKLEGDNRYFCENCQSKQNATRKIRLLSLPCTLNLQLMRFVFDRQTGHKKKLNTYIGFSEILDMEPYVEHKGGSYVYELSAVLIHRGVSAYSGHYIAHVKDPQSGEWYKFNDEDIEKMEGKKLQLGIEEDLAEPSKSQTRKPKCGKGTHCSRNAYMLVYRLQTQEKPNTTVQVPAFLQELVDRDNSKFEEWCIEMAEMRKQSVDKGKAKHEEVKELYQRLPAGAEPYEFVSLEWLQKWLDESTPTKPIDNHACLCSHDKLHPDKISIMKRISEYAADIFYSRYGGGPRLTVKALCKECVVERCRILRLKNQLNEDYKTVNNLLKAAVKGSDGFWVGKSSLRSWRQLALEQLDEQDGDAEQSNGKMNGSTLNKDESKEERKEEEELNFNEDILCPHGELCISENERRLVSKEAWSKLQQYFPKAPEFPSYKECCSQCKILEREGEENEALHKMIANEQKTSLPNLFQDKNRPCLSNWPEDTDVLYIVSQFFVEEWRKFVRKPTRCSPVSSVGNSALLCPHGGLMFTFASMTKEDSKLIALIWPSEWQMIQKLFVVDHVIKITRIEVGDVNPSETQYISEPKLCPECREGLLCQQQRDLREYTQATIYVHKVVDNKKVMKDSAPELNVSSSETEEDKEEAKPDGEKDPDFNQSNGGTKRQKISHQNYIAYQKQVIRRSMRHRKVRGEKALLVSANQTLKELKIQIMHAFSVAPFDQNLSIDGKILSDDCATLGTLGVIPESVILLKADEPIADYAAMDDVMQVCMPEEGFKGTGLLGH
In short: as §1

[5] = target: T4, USP5 (UniProt P45974)
T4 sequence (whole entry): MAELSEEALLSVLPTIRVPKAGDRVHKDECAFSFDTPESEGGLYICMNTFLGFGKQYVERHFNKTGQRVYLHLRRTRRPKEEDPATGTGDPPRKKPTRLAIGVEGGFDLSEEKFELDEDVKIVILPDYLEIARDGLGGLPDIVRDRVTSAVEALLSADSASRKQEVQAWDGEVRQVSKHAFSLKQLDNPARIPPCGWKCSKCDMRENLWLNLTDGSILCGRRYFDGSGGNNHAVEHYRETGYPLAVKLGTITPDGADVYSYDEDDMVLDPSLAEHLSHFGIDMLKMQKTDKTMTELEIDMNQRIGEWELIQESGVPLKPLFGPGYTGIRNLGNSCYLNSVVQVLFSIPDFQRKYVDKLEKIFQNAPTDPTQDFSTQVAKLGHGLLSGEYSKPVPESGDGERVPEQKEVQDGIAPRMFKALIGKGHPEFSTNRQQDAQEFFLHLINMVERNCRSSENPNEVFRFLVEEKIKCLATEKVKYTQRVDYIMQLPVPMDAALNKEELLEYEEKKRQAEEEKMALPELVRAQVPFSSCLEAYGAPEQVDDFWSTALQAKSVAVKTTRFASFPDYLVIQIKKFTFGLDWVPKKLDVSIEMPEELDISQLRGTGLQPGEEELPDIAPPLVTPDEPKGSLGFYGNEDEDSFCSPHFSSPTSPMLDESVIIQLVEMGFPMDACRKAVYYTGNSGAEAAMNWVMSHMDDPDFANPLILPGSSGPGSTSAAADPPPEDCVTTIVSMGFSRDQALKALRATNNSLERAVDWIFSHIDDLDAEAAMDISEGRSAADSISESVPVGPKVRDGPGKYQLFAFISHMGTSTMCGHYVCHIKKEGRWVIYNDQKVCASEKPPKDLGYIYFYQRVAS
In short: as §1

[6] = target: USP54 (UniProt Q70EL1)
In short: as §1

[7] = target: USP7 (UniProt Q93009)
In short: as §1

[8] = target: T5, USP8 (UniProt P40818)
T5 sequence (whole entry): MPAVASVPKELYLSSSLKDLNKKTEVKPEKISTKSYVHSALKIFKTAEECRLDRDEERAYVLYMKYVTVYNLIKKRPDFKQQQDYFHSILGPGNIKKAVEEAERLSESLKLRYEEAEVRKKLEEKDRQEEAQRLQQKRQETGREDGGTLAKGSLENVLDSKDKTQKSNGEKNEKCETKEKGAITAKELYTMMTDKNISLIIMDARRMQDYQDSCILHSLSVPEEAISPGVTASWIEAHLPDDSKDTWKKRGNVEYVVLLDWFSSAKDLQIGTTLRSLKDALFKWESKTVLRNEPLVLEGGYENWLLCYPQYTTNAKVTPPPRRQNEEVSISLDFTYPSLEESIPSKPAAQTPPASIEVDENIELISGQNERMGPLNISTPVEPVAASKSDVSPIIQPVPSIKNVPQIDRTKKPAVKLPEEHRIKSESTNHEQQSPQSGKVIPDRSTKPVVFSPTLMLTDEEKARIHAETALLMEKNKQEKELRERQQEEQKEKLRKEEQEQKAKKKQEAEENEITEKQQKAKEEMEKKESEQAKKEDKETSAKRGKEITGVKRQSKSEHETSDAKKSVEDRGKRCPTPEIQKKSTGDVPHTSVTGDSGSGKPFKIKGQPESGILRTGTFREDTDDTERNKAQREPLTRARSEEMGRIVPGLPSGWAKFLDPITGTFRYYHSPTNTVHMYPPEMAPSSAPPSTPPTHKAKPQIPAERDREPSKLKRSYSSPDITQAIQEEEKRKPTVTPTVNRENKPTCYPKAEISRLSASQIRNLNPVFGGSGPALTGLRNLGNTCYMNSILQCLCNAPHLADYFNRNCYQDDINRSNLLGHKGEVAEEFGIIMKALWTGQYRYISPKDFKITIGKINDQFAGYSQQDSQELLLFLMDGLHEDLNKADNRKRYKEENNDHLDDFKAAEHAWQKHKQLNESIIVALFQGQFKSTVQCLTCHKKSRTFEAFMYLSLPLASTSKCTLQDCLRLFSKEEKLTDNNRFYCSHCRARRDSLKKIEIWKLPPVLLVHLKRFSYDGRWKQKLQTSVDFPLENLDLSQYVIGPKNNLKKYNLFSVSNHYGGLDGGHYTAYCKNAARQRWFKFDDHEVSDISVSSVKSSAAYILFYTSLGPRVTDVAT
In short: as §1

[9] = target: USP9X (UniProt Q93008)
In short: as §1

[10] = target: UniProt O00487
In short: as §1

Measured: log2 ratio of Biotin-Ahx-Ub-VS probe labelling

Sequence of USP54 (Q70EL1 whole entry): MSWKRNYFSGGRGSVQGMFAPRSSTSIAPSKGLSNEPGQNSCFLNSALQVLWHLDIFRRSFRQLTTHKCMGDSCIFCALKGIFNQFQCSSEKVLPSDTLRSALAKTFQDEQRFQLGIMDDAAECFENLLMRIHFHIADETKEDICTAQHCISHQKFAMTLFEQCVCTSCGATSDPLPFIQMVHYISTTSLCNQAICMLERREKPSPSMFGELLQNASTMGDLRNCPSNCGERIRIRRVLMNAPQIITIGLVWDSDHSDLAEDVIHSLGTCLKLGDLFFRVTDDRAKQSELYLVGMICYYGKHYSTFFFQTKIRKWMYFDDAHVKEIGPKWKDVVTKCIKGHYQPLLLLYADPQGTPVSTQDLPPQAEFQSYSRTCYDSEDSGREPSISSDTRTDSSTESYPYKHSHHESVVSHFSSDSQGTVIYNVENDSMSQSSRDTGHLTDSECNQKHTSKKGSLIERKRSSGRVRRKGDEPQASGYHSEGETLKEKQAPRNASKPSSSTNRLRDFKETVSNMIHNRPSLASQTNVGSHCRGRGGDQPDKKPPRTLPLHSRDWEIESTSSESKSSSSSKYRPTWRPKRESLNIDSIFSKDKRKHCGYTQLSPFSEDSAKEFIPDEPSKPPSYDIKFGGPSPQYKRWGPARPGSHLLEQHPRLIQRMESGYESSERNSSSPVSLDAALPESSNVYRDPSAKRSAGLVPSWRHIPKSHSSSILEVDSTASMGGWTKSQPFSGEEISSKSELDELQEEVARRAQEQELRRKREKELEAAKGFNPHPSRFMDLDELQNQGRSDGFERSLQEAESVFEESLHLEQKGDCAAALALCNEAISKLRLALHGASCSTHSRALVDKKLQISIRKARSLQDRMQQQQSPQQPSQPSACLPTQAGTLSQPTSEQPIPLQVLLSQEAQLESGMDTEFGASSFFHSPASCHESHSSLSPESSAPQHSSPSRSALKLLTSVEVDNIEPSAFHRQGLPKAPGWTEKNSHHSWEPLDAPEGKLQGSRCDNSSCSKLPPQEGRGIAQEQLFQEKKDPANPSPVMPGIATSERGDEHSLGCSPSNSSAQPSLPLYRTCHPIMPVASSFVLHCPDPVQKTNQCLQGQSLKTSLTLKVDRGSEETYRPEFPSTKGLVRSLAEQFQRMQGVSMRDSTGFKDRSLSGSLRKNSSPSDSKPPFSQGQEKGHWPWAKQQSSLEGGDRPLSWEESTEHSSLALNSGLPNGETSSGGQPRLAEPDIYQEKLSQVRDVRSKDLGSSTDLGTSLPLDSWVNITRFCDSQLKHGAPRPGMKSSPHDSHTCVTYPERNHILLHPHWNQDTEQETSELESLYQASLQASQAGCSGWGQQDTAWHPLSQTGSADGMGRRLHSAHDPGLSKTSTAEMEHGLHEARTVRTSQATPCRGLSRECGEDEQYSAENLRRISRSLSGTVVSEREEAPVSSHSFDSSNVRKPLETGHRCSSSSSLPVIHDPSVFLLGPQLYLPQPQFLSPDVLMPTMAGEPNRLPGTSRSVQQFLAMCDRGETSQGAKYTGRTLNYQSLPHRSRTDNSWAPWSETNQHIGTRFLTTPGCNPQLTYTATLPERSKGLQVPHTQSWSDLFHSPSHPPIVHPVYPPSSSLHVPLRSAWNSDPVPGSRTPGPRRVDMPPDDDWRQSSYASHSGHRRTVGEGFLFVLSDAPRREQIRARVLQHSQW
Sequence of USP7 (Q93009 whole entry, looked up): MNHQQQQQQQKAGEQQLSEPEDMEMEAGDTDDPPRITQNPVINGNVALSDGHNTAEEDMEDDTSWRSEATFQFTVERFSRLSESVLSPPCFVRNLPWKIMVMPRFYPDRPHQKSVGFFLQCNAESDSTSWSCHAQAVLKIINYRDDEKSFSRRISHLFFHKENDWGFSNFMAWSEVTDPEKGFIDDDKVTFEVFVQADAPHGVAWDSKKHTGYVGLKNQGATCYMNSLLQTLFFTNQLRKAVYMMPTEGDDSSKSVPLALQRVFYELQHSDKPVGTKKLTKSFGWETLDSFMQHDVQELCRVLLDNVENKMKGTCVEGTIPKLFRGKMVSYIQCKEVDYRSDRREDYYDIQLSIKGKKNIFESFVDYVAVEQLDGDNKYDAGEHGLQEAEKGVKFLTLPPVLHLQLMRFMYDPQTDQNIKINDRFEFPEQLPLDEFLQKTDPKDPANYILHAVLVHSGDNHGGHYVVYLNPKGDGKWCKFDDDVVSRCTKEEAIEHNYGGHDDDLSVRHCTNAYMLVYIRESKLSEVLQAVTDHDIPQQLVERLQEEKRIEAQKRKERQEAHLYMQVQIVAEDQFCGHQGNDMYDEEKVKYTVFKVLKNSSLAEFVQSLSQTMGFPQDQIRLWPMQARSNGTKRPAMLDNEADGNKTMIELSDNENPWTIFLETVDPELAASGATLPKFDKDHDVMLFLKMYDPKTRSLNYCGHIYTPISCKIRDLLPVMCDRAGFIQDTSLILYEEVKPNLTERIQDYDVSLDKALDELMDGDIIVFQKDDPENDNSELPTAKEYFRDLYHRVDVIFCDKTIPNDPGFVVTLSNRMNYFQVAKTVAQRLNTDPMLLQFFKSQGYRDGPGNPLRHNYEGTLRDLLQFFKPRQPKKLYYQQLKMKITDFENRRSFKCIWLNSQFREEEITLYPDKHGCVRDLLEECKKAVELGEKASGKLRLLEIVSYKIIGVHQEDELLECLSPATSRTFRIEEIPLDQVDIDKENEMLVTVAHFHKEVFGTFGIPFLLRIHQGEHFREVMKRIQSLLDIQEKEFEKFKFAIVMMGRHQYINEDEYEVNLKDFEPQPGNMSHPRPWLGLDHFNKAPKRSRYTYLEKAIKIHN
Sequence of UniProt O00487 (O00487 whole entry): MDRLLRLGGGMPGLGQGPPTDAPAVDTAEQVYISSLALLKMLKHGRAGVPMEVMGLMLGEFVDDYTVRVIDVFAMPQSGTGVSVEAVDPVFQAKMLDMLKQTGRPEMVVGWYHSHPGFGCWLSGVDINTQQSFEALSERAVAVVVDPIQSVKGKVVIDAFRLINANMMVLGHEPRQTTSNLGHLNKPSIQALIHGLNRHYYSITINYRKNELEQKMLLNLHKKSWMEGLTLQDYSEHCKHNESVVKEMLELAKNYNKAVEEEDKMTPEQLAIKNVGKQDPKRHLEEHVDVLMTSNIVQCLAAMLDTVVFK
Sequence of USP46 (P62068 whole entry): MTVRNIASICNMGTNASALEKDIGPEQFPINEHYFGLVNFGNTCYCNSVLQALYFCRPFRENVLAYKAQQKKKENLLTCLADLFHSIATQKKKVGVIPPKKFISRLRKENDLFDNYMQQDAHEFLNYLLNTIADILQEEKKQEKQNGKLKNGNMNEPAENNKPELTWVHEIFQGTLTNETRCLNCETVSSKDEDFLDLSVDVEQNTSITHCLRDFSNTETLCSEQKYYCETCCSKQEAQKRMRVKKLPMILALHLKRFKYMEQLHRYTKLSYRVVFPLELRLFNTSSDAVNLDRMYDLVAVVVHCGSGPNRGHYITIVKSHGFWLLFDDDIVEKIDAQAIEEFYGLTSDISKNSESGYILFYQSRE

O=C(CCl)NCCc1ccc(F)cc1
inactive: [1] 0.0996 | [2] 0.235 | [3] -0.0571 | [4] -0.229 | [5] 0.066 | [6] 0.699 | [7] -0.0342 | [8] -0.0379 | [9] -0.0191 | [10] 0.113
